ChEMBL document CHEMBL2218924, “A broad activity screen in support of a chemogenomic map for kinase signalling research and drug discovery” (Biochem J, 2013)

Experiments:
[1] = molecular target: T1, Mitogen-activated protein kinase kinase kinase 7 (Homo sapiens) (UniProt O43318); details: at 1 µM
T1 sequence (whole entry): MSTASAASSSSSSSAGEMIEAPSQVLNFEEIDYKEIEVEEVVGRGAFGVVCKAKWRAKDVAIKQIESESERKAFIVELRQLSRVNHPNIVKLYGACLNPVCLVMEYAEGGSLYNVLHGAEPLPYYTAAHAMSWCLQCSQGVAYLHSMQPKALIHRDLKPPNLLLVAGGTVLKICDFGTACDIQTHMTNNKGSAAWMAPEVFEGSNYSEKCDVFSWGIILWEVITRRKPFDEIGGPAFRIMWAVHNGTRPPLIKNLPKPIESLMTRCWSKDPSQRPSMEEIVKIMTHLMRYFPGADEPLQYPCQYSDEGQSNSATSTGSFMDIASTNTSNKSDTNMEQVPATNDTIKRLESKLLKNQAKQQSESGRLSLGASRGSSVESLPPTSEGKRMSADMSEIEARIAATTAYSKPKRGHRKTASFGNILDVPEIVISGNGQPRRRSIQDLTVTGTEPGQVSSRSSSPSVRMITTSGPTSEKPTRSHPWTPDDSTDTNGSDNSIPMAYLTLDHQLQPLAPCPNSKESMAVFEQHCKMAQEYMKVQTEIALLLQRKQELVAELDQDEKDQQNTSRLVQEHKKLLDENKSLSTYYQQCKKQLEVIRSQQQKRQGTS

[2] = molecular target: T1, Mitogen-activated protein kinase kinase kinase 7 (Homo sapiens); details: at 10 µM
[3] = molecular target: T2, Serine/threonine-protein kinase TBK1 (Homo sapiens) (UniProt Q9UHD2); details: at 1 µM
T2 sequence (whole entry): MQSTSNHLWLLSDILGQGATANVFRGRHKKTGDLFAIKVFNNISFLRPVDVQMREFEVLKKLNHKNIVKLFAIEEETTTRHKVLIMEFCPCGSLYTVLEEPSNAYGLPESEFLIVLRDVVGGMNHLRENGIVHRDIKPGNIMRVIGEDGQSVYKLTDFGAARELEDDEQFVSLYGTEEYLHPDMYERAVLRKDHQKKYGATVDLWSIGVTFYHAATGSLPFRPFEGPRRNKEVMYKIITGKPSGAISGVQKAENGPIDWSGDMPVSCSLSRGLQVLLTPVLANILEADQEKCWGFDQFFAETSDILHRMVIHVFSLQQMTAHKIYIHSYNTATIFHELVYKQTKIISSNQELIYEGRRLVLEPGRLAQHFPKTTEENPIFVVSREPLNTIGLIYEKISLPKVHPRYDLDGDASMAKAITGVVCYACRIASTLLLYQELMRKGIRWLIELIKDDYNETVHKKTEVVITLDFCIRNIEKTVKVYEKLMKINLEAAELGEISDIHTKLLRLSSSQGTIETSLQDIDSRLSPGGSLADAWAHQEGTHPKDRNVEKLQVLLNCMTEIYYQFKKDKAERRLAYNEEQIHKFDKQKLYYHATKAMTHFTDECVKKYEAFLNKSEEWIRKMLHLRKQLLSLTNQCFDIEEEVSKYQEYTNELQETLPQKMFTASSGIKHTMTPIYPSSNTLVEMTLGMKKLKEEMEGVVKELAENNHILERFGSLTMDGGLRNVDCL

[4] = molecular target: T2, Serine/threonine-protein kinase TBK1 (Homo sapiens); details: at 10 µM
[5] = molecular target: T3, Inhibitor of nuclear factor kappa-B kinase subunit alpha (Homo sapiens) (UniProt O15111); details: at 1 µM
T3 sequence (whole entry): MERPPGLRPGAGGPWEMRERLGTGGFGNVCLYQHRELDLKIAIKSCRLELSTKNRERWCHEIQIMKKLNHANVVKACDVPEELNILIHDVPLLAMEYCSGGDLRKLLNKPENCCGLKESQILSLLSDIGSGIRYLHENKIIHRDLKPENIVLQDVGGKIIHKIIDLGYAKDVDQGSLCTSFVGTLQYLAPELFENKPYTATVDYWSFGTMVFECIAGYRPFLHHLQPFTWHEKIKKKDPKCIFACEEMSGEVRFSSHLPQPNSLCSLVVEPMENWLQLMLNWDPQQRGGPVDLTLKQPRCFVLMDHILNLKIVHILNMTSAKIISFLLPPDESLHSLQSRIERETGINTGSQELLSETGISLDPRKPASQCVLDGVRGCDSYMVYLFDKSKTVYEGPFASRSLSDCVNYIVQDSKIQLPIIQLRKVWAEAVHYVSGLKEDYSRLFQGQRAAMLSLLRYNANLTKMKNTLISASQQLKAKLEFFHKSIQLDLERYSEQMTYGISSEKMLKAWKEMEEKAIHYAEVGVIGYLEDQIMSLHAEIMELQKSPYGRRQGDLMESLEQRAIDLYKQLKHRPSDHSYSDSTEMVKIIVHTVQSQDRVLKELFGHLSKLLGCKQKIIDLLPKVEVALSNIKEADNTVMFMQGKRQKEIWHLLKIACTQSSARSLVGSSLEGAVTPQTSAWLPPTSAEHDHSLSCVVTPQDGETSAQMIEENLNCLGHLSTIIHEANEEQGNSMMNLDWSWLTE

[6] = molecular target: T3, Inhibitor of nuclear factor kappa-B kinase subunit alpha (Homo sapiens); details: at 10 µM
[7] = molecular target: Insulin receptor (Homo sapiens) (UniProt P06213); details: at 1 µM
[8] = molecular target: T4, Serine/threonine-protein kinase TAO2 (Homo sapiens) (UniProt Q9UL54); details: at 1 µM
T4 sequence (whole entry): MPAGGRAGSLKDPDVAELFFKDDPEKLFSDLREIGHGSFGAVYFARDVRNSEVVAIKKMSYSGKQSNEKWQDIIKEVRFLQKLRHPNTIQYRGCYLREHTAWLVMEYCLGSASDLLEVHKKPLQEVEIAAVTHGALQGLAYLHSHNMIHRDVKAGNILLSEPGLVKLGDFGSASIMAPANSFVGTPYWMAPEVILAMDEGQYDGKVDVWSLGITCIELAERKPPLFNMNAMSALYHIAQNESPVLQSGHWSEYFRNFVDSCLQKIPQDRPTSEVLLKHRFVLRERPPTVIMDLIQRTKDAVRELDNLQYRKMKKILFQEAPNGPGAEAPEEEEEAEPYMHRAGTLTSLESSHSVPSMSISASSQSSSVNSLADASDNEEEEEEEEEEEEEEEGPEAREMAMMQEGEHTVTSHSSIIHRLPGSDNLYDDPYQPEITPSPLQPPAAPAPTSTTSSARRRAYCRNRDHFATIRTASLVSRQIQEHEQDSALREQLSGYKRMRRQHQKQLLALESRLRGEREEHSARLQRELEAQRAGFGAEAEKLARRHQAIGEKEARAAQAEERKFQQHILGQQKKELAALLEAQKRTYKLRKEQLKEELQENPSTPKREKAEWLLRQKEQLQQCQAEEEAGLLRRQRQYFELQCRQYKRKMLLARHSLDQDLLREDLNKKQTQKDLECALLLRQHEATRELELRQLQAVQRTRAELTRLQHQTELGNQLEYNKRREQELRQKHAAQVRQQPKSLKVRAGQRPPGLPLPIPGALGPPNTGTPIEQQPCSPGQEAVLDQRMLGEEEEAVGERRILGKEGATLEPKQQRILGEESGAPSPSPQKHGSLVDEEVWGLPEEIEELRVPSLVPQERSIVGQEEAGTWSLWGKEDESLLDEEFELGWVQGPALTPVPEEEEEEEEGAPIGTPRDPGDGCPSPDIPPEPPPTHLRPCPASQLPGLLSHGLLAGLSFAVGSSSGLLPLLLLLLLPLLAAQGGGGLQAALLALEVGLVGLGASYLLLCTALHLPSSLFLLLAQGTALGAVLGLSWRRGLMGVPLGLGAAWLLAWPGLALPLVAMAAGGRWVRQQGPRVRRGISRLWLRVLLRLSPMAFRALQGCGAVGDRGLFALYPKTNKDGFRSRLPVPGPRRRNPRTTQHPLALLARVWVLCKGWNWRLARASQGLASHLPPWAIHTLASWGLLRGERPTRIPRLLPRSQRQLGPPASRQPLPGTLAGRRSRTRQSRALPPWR

[9] = molecular target: T4, Serine/threonine-protein kinase TAO2 (Homo sapiens); details: at 10 µM
[10] = molecular target: T5, TGF-beta receptor type-1 (Homo sapiens) (UniProt P36897); details: at 1 µM
T5 sequence (whole entry): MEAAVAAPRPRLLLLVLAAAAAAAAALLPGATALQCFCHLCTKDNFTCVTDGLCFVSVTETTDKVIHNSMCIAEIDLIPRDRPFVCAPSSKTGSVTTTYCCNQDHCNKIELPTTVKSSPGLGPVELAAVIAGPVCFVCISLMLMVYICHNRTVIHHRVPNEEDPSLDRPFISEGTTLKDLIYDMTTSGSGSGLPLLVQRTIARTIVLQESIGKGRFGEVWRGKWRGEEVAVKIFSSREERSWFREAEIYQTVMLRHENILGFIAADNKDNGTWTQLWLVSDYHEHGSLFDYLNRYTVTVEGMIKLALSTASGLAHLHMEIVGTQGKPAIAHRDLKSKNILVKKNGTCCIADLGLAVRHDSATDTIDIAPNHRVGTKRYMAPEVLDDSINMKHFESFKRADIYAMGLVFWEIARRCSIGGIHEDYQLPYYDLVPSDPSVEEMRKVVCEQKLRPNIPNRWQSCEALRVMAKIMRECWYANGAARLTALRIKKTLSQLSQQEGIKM

[11] = molecular target: T5, TGF-beta receptor type-1 (Homo sapiens); details: at 10 µM
[12] = molecular target: T6, Inhibitor of nuclear factor kappa-B kinase subunit beta (Homo sapiens) (UniProt O14920); details: at 1 µM
T6 sequence (whole entry): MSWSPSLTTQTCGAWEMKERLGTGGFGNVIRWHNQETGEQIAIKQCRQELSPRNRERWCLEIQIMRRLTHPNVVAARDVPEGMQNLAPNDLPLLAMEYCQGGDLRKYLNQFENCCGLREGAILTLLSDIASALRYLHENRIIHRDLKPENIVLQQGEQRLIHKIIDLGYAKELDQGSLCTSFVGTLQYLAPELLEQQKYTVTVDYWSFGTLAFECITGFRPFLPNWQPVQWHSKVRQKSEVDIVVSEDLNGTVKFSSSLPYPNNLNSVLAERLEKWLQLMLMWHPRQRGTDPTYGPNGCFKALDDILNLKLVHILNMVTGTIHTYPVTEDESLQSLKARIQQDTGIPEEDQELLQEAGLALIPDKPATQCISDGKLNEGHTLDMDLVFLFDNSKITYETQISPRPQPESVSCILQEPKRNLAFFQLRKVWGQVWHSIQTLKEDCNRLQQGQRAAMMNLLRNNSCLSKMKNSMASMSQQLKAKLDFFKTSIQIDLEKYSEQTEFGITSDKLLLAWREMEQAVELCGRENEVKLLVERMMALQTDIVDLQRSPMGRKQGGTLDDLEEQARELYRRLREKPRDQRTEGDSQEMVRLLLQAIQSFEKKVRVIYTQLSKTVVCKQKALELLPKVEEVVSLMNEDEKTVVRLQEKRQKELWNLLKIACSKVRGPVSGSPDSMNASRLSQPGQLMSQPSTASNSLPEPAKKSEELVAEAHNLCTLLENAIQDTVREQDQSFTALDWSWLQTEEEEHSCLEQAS

Insulin receptor (Homo sapiens), sequence (P06213 28-758 limits assumed): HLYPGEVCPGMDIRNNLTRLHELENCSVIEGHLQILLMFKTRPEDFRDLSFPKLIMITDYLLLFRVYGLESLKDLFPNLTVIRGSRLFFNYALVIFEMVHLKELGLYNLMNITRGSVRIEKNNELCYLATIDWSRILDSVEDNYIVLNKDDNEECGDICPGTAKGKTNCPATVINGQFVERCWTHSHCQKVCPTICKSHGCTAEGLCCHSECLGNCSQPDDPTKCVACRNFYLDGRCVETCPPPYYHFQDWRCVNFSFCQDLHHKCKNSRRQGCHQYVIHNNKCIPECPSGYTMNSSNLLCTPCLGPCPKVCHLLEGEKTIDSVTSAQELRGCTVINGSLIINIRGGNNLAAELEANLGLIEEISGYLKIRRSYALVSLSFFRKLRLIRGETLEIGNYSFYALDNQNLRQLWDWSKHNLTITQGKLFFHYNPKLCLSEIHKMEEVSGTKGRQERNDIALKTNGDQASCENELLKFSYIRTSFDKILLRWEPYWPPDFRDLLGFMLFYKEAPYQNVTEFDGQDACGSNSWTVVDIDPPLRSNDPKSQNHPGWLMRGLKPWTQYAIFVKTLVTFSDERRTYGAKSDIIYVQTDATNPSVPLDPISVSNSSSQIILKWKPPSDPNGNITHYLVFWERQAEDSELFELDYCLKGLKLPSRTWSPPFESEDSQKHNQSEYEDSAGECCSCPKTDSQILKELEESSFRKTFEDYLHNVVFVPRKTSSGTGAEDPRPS
Insulin receptor (Homo sapiens), sequence (P06213 763-1382 limits assumed): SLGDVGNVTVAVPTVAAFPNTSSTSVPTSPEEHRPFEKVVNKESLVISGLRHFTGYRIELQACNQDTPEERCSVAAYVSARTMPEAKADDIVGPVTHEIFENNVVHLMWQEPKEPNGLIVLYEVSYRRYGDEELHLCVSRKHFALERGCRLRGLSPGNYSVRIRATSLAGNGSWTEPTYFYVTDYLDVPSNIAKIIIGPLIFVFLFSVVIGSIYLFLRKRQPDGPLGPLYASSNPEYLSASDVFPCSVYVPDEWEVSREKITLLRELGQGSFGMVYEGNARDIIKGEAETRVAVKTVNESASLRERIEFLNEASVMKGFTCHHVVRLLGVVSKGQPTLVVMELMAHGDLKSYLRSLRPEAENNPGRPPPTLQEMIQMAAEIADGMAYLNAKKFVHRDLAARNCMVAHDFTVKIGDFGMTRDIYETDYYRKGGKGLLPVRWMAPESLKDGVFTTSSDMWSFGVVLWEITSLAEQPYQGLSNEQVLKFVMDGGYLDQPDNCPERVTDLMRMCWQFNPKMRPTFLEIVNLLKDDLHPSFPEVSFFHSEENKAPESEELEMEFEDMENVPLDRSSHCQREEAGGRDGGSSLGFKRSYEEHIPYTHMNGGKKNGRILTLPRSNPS

Structure (SMILES) | residual activity [1] | residual activity [2] | residual activity [3] | residual activity [4] | residual activity [5] | residual activity [6] | residual activity [7] | residual activity [8] | residual activity [9] | residual activity [10] | residual activity [11] | residual activity [12]
CCOC(=O)c1c(C)[nH]c(/C=C2\C(=O)Nc3ccccc32)c1C | 89% | 98% | 92% | 85% | 96% | 88% | 93% |  |  |  |  | 
COc1ccc(COc2ccc(Cc3cnc(N)nc3N)cc2OC)cc1 |  |  | 61% | 58% |  |  |  | 100% | 79% | 79% | 77% | 109%
